Screening data: PubChem BioAssay, The Scripps Research Institute Molecular Screening Center
DAX1 inh-1: inhibitors of human orphan nuclear receptor DAX1 (NR0B1). P51843. HEK293 Gal4-DAX1 luciferase reporter, luminescence. inhibition, % at 6.75 µM. 340,000 compounds, 0.99% hits;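 active means inhibition above the mean over all tested compounds plus 3 SD, cut at about 4.2% in these data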;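 further: 0% = DAX1-transfected cells with DMSO and 100% = empty-vector control cells with DMSO; inhibition shows as a rise in luminescence from relieved DAX1 repression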
Target sequence (P51843 207-470 limits assumed): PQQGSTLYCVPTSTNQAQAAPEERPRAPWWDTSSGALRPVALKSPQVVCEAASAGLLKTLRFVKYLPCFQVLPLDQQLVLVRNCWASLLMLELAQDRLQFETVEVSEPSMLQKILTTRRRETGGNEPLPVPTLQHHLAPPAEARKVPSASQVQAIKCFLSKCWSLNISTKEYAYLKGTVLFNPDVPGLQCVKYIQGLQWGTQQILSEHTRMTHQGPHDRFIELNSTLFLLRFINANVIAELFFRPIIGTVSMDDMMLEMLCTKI
ssDAF12 agonist: S. stercoralis DAF-12 activation, primary screen; activation, % at 6.8 µM; 370,000 compounds, 1% hits; HEK293 ssDAF-12/GRIP1 lit1-tk-luc reporter, luminescence; % of 3 µM dafachronic acid response;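 active means activation above the mean over all tested compounds plus 3 SD, cut at about 0.9% in these data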;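 further: 0% = DMSO-only wells and 100% = 3 µM delta7-dafachronic acid wells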
SMARCA2 activ: activators of SMARCA2 function; activation, % at 9.1 µM; 370,000 compounds, 1% hits; MG213 cells, MMTV-luciferase reporter, dexamethasone, overnight; in the data active means activation above about 7.8%;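 further: 0% = vehicle wells and 100% = reference activator wells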
hgDAF-12 ag: hgDAF-12 agonism, primary luciferase screen; HEK293 GAL4-hgDAF12 UAS-luciferase reporter, agonist luminescence; normalized to butyrate control; activation, % at 6.8 µM; 370,000 compounds, 1.8% hits; AID 687014;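 active means activation above a cutoff set at the mean of all screened compounds plus 3 SD, cut at about 10% in these data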;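 further: 0% = DMSO wells and 100% = sodium butyrate wells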
hcDAF-12 act: activators of H. contortus DAF-12 nuclear receptor | AID 652067 | 370,000 compounds, 1.4% hits | activation, % at 6.8 µM | HEK293 hcDAF-12 lit1-tk-luc reporter, luminescence; 0% DMSO, 100% Δ7-dafachronic acid;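 active means activation above the mean of all tested compounds plus 3 SD, cut at about 5.5% in these data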;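 further: 100% = response to 3 µM Δ7-dafachronic acid high control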
DAX1 inh-2: blocks DAX1 repression of SF-1 activated StAR promoter; HEK293T StAR-luciferase reporter, SF-1/DAX-1 repression relief; inhibition, % at 6.8 µM; 370,000 compounds, 1.1% hits;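 active means inhibition above the mean over all tested compounds plus 3 SD, cut at about 3.6% in these data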;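 further: 0% = DAX-1 cells with DMSO and 100% = cells lacking DAX-1 with DMSO; higher inhibition means more luminescence from relief of DAX-1 repression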
* marks the source's active call; other numbers are inactive results; · = not tested or not shown. A selection: hits, their analogues and other compounds. The true share with any hit is near 4.8%.

SMILES | DAX1 inh-1 | ssDAF12 agonist | SMARCA2 activ | hgDAF-12 ag | hcDAF-12 act | DAX1 inh-2
CC(OC(=O)C1=Cc2ccccc2OC1)C(=O)NC1CCCC1 (stereo not given) | 0 | -2 | 4 | -2 | 0 | 0
N#Cc1cc2cc3c(cc2nc1SCC(=O)N1CCOCC1)OCO3 | 6.6* | -1 | 3 | 7 | 4 | 1
C/C(=C\C(=O)c1ccc(C)o1)Nc1ccc(C(=O)O)cc1C | 0 | -2 | 0 | 1 | -1 | 0
COc1ccc(CN(C(=O)c2ccc(C)cc2)c2cccc(N)c2)cc1 | -1 | 0 | 0 | -1 | 1 | 1
CN(C)c1ccc(/C=N/Nc2cccc(C(=O)O)c2)cc1 | -3 | 0 | 5 | 12* | 5 | 1
c1ccc(-c2nnc(-c3ccccc3)nn2)cc1 | · | 1.0* | 2 | 9 | 5 | 1
CC1CCCCC1NC(=O)c1cc(Cl)nc2ccccc12 (stereo not given) | 2 | 1.4* | -2 | 5 | 3 | 2
CCn1cc(C(=O)N2CCN(c3ccc(F)cc3)CC2)c2cc(OC)c(OC)cc2c1=O | -1 | -1 | 0 | 2 | 0 | 0
COc1ccc(-n2nc(C(=O)N3CCN(Cc4ccc5c(c4)OCO5)CC3)c3ccccc3c2=O)cc1 | -1 | -1 | -1 | -1 | -1 | 1
COc1ccc(CC(NC(C)=O)C(=O)NC2CCN(c3nc(C)cc(C)c3C#N)CC2)cc1 (stereo not given) | -1 | -1 | 1 | 1 | -2 | 0
O=C(CSc1ncnc2c(-c3ccc(Cl)cc3)nsc12)c1ccccc1 | 0 | 0 | 1 | 3 | 2 | 0
O=C(COc1ccc(Cl)cc1Cl)Nc1ccc(C(=O)Nc2ccccc2C(=O)O)cc1 | 0 | 0 | 2 | 0 | 2 | 4.3*
O=C(NCCc1c[nH]c2ccccc12)c1ccccc1 | 1 | -1 | 2 | 7 | 2 | 0
N/C(=N\OC(=O)c1ccc(Cl)cc1Cl)c1cccnc1 | 3 | -1 | 6 | 11* | 1 | 2
Cc1cc(NC(C)c2ccccc2)n2ncc(-c3ccccc3)c2n1 (stereo not given) | 4.7* | 0 | 7 | 8 | 2 | 1
CN(C)S(=O)(=O)c1ccc(NC(=O)c2ccccn2)cc1 | 2 | 0 | 4 | 13* | 2 | 3
CC/C(=N/NC(=O)c1ccccc1)c1ccc(OCCN2CCOCC2)cc1 | 1 | 1.6* | 3 | 10 | 2 | 2
O=S(=O)(CCN1CCOCC1)c1ccccc1 | -2 | -1 | 5 | 0 | 0 | 0
CCOC(=O)c1c(NC(=O)C2CCCO2)sc2c1CCC2 (stereo not given) | 2 | -1 | 1 | 1 | -2 | -1
Cn1c(=O)c(Oc2ccc(Cl)cc2)c(O)c2ccccc21 | -1 | 1.1* | 2 | 0 | 1 | 1
CC(C)CNC1CS(=O)(=O)CC1O (stereo not given) | 1 | -1 | 0 | 1 | 0 | 0
Cc1ccccc1C(=O)Oc1ccc2ccc(O)cc2c1 | 4.7* | -1 | 6 | 10* | 2 | 1
COC(=O)CCCNC(=O)c1ccc(OC2CCN(CCc3ccccc3)CC2)cc1 | 0 | 0 | -4 | -3 | 0 | 0
O=C(NCc1cccnc1)[C@@H]1CC=C[C@@H]2CCN(Cc3ccccc3)C(=O)[C@@H]21 | 0 | -1 | 0 | 0 | 0 | 0
O=C(/C=C/c1ccc(O)c(O)c1)c1ccccc1O | 0 | 0 | 7 | 9 | 1 | 1
SMILES | DAX1 inh-1 | ssDAF12 agonist | SMARCA2 activ | hgDAF-12 ag | hcDAF-12 act | DAX1 inh-2
COc1ccc(-n2c(C)cc(=O)c3c2CC(C)(C)CC3=O)cc1 | 1 | -1 | 7.9* | -1 | 0 | -1
O=c1c(Br)c(N2CCCC2)cnn1-c1ccccc1 | 0 | 0 | 3 | 12* | 5.6* | 3
CCCOc1ccc(CSc2nc3ccccc3[nH]2)cc1 | -3 | -2 | -2 | 2 | -1 | -2
COc1ccccc1OCC(=O)Nc1ccncc1 | 0 | 0 | -1 | -2 | -1 | 0
COc1ccc(CCNC(=O)CSc2ncc(C(=O)Nc3ccccc3)c(=O)n2C)cc1 | 1 | 1 | -2 | 2 | 2 | 3
CCOc1cccc(-c2cc(C(=O)NN)[nH]n2)c1 | 2 | -2 | -1 | 11* | 1 | 0
Cc1noc(C)c1NC(=O)N(C)C[C@H]1Oc2c(cccc2N(C)C)C(=O)N([C@H](C)CO)C[C@@H]1C | -1 | -2 | -1 | 0 | -1 | 0
Oc1c(Cl)cc(Cl)c2cccnc12 | -1 | -1 | 2 | 0 | 3 | 0
CCOC(=O)c1cnn2c(C)cc(-c3ccc(F)cc3)nc12 | 1 | 0 | 5 | 12* | 2 | 3
CCC(CC)CN1CCC(CN2C(=S)NC[C@@H]2CC(C)C)CC1 | 1 | -1 | -2 | 1 | 0 | 3.7*
COc1ccc(CN(CCC#N)CCC2(c3ccccc3)CC(C)N(C)CC2C)cc1OC (stereo not given) | 0 | -1 | 8 | -1 | -1 | 1
CCN(C(=O)COC(=O)CCCc1nc2ccccc2s1)c1c(N)n(Cc2ccccc2)c(=O)[nH]c1=O | 0 | -1 | 2 | -1 | 1 | -1
Cc1ccc2c(CN3CCC(C)CC3)cc(=O)oc2c1 | 2 | -1 | 6 | 11* | 3 | 2
CC(C)N(c1nnc(N)s1)C(C)C | 5.0* | 0 | -1 | 0 | 3 | -1
CCCn1nnc(NC(=O)c2cc3ccccc3o2)n1 | 5.7* | -1 | 8 | 9 | 4 | 3
COc1ccc(S(=O)(=O)Nc2cc(Cl)ccc2OC)cc1 | -1 | 2.7* | 0 | 4 | -1 | -2
Cc1ccc([N+](=O)[O-])c(OCc2ncc(Cl)n2C)c1 | 0 | 1.1* | 2 | 4 | 5 | 0
CC(=O)Nc1ccc2c(c1)[nH]c(=O)c1ccccc12 | 4.6* | -1 | 1 | 6 | 0 | 1
Cc1cc(NC(=O)CCN2C(=O)C3C4CCC(C4)C3C2=O)cc(C)c1Br (stereo not given) | -1 | -1 | 0 | 0 | -1 | 0
CCC(C)NC(=O)C1CCN(c2nc(OC)nc(OC)n2)CC1 (stereo not given) | 0 | -1 | -3 | 1 | -1 | 0
NS(=O)(=O)c1ccc(NCC2COc3ccccc3O2)c([N+](=O)[O-])c1 (stereo not given) | 0 | 0 | -1 | 11* | 4 | 0
Cc1ncc2c(c1OC(=O)c1ccccc1)COC(C)(C)OC2 | 5.1* | -1 | -2 | 1 | 0 | 0
Cc1ccc(-n2c(CCc3nc4ccccc4[nH]3)n[nH]c2=S)cc1 | -1 | -2 | -3 | -2 | 2 | 0
O=C(Nc1ccsc1C(=O)O)c1cccc(C(F)(F)F)c1 | 2 | 0 | 3 | 5 | 3 | 1
NS(=O)(=O)c1ccc(CCNc2ccn3nc(-c4ccc(OCCN5CCOCC5)cc4)cc3n2)cc1 | · | -1 | -4 | -3 | 0 | -2
